Assay results as given in publication PMC7862700, “An all-to-all approach to the identification of sequence-specific readers for epigenetic DNA modifications on cytosine”.

What was measured:
Test in all cases: DAPPL (digital affinity profiling via proximity ligation, sequencing); 10 mM Tris-HCl pH 7.5, 50 mM NaCl, 1 mM DTT, 4% glycerol, room temperature, 30 min; GST-TFs on glutathione beads, 16-mer random dsDNA library, 0.1% formaldehyde crosslink after washing; high values mean tight binding
Details in all cases: protein: recombinant; tags: N-terminal GST; dsDNA, one strand shown
[1] = target: T1, FLI1 (Homo sapiens, UniProt Q01543 1-452)
T1 sequence: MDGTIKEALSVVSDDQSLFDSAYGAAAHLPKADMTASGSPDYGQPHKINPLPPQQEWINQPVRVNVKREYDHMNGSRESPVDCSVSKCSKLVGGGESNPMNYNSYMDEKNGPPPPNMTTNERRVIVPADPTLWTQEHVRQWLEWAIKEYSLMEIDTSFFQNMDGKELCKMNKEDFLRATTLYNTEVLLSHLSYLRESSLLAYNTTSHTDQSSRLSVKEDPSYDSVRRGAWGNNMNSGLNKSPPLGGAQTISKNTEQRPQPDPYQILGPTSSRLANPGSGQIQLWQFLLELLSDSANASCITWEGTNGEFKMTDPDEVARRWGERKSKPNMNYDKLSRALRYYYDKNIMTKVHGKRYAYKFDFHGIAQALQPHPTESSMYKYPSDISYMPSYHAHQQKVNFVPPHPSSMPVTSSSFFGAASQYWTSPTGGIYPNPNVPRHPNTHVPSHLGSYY
Method in brief: (§1)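 A tag-only sample was pooled with DNA-barcoded human transcription factors that had been expressed in yeast as GST fusions and captured on glutathione beads. The pools were incubated for 30 min at room temperature with 200 nmole of a random double-stranded 16-mer DNA library in Tris/NaCl/DTT/glycerol buffer, then washed, crosslinked with 0.1% formaldehyde, proximity-ligated (BsaI/T4 ligase, 1 h, 37 °C), PCR-amplified and sequenced on an Illumina NextSeq500. Binding signal is each hexamer's read frequency for a factor divided by its frequency for the tag-only sample.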

[2] = target: T2, ELK1 (Homo sapiens, UniProt P19419 1-428)
T2 sequence: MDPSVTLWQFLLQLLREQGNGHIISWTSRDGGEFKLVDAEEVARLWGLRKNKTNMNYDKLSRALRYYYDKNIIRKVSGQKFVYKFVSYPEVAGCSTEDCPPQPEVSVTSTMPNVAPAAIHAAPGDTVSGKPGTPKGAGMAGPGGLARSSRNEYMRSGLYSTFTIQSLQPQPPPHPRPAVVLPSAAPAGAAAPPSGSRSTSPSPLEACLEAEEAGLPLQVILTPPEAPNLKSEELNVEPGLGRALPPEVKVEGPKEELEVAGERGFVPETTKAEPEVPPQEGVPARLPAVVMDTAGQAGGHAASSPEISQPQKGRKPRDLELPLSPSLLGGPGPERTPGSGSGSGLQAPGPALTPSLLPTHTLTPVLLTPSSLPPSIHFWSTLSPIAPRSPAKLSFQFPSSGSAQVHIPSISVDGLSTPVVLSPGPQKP
Method in brief: as §1

[3] = target: T3, GABPA (Homo sapiens, UniProt Q06546 1-454)
T3 sequence: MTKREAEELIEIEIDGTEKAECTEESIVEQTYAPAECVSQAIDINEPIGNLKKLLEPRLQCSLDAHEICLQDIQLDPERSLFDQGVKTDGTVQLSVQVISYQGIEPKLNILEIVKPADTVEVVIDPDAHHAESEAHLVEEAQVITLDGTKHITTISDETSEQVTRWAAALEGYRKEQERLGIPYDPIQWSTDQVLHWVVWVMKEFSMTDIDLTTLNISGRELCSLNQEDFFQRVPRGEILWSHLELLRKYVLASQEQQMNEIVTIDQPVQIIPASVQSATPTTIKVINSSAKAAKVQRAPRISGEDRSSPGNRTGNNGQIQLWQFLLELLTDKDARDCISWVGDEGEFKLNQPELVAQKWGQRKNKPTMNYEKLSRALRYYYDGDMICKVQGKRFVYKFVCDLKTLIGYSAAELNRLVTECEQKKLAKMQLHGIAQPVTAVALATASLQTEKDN
Method in brief: as §1

[4] = target: T4, ERG (Homo sapiens, UniProt P11308 1-479)
T4 sequence: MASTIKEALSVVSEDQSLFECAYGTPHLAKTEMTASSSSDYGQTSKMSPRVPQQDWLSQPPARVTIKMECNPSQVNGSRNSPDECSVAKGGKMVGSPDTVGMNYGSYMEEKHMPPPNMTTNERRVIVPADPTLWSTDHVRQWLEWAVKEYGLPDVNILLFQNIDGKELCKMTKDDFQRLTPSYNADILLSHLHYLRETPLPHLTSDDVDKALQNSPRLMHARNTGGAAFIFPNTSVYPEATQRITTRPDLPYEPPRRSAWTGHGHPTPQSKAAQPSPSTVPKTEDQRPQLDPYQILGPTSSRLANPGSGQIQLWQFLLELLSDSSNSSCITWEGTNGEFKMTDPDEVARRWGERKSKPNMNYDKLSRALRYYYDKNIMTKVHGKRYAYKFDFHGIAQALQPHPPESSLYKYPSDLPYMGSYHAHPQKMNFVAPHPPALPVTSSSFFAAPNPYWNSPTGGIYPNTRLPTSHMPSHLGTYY
Method in brief: as §1

[5] = target: ELF1 (Homo sapiens, UniProt P32519 1-619)
Method in brief: as §1

[6] = target: T5, EHF (Homo sapiens, UniProt Q9NZC4 1-300)
T5 sequence: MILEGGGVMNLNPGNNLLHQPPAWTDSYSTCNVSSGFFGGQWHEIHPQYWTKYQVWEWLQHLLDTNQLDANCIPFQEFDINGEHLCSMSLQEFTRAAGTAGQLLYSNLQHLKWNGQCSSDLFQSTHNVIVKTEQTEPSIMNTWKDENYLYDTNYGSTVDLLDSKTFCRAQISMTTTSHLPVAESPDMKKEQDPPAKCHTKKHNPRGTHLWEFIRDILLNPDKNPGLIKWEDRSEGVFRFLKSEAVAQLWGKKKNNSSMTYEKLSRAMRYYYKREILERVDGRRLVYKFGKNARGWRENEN
Method in brief: as §1

[7] = target: SPI1 (Homo sapiens, UniProt P17947 1-270)
Method in brief: as §1

[8] = target: SPIB (Homo sapiens, UniProt Q01892 1-262)
Method in brief: as §1

[9] = target: T6, ELK3 (Homo sapiens, UniProt P41970 1-407)
T6 sequence: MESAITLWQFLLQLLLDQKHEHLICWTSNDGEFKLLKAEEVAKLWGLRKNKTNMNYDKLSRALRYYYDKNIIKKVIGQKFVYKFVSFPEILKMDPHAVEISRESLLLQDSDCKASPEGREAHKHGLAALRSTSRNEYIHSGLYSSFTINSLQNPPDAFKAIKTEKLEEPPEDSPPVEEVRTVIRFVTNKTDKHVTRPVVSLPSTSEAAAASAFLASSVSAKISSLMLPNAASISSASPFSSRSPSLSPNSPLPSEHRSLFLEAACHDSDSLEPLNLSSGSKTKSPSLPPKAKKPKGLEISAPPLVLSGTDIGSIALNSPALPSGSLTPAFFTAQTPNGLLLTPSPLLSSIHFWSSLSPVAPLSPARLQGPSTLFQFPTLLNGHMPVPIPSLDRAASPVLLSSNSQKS
Method in brief: as §1

SPIB, sequence (Q01892 whole entry): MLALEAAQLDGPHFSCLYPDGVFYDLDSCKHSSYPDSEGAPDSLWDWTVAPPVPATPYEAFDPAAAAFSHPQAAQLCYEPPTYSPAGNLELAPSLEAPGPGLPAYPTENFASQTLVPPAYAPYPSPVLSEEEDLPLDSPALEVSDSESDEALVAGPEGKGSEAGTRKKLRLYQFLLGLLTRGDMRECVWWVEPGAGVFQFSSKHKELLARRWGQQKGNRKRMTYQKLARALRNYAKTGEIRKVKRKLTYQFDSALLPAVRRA
ELF1, sequence (P32519 whole entry): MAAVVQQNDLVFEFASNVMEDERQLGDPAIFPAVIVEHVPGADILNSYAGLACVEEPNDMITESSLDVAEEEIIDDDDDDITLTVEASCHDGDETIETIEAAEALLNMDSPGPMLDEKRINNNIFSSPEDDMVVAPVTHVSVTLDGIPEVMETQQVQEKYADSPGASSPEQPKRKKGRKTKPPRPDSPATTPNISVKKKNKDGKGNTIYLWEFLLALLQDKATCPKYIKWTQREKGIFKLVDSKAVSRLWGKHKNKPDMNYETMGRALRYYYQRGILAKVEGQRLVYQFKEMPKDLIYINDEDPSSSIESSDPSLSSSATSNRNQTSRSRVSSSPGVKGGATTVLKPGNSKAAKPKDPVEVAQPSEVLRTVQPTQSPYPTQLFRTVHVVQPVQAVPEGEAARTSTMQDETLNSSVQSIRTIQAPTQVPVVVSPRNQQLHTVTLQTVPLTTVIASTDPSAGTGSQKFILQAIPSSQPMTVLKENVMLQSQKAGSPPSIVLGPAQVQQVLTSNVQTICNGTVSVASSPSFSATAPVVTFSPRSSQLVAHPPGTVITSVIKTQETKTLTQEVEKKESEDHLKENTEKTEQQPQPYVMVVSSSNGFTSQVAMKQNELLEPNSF

Sequence | binding signal [1] | binding signal [2] | binding signal [3] | binding signal [4] | binding signal [5] | binding signal [6] | binding signal [7] | binding signal [8] | binding signal [9]
GTACAA | 1.05 fold enrichment (6-mer frequency, TF over GST control) | 1.08 fold enrichment (6-mer frequency, TF over GST control) | 1.01 fold enrichment (6-mer frequency, TF over GST control) | 1.11 fold enrichment (6-mer frequency, TF over GST control) | 1.11 fold enrichment (6-mer frequency, TF over GST control) | 1.26 fold enrichment (6-mer frequency, TF over GST control) | 1.06 fold enrichment (6-mer frequency, TF over GST control) | 1.04 fold enrichment (6-mer frequency, TF over GST control) | 1.02 fold enrichment (6-mer frequency, TF over GST control)
CTGAAG | 1.02 fold enrichment (6-mer frequency, TF over GST control) | 1.14 fold enrichment (6-mer frequency, TF over GST control) | 1.11 fold enrichment (6-mer frequency, TF over GST control) | 1.08 fold enrichment (6-mer frequency, TF over GST control) | 1.11 fold enrichment (6-mer frequency, TF over GST control) | 1.02 fold enrichment (6-mer frequency, TF over GST control) | 1.05 fold enrichment (6-mer frequency, TF over GST control) | 1.04 fold enrichment (6-mer frequency, TF over GST control) | 1.01 fold enrichment (6-mer frequency, TF over GST control)
GGATAT | 1.61 fold enrichment (6-mer frequency, TF over GST control) | 1.65 fold enrichment (6-mer frequency, TF over GST control) | 1.45 fold enrichment (6-mer frequency, TF over GST control) | 2 fold enrichment (6-mer frequency, TF over GST control) | 1.48 fold enrichment (6-mer frequency, TF over GST control) | 1.55 fold enrichment (6-mer frequency, TF over GST control) | 1.37 fold enrichment (6-mer frequency, TF over GST control) | 1.58 fold enrichment (6-mer frequency, TF over GST control) | 1.55 fold enrichment (6-mer frequency, TF over GST control)
TGCCCT | 1.21 fold enrichment (6-mer frequency, TF over GST control) | 1.25 fold enrichment (6-mer frequency, TF over GST control) | 1.21 fold enrichment (6-mer frequency, TF over GST control) | 1.09 fold enrichment (6-mer frequency, TF over GST control) | 1.25 fold enrichment (6-mer frequency, TF over GST control) | 1.12 fold enrichment (6-mer frequency, TF over GST control) | 1.15 fold enrichment (6-mer frequency, TF over GST control) | 1.16 fold enrichment (6-mer frequency, TF over GST control) | 1.07 fold enrichment (6-mer frequency, TF over GST control)
ATTCCA | 1.17 fold enrichment (6-mer frequency, TF over GST control) | 1.1 fold enrichment (6-mer frequency, TF over GST control) | 1.16 fold enrichment (6-mer frequency, TF over GST control) | 1.14 fold enrichment (6-mer frequency, TF over GST control) | 1.22 fold enrichment (6-mer frequency, TF over GST control) | 1.13 fold enrichment (6-mer frequency, TF over GST control) | 1.16 fold enrichment (6-mer frequency, TF over GST control) | 1.1 fold enrichment (6-mer frequency, TF over GST control) | 1.25 fold enrichment (6-mer frequency, TF over GST control)
GGAATT | 1.14 fold enrichment (6-mer frequency, TF over GST control) | 1.1 fold enrichment (6-mer frequency, TF over GST control) | 1 fold enrichment (6-mer frequency, TF over GST control) | 1.12 fold enrichment (6-mer frequency, TF over GST control) | 1.07 fold enrichment (6-mer frequency, TF over GST control) | 1.24 fold enrichment (6-mer frequency, TF over GST control) | 1.16 fold enrichment (6-mer frequency, TF over GST control) | 1.18 fold enrichment (6-mer frequency, TF over GST control) | 1.24 fold enrichment (6-mer frequency, TF over GST control)
TGTACG | 1.18 fold enrichment (6-mer frequency, TF over GST control) | 1.23 fold enrichment (6-mer frequency, TF over GST control) | 1.08 fold enrichment (6-mer frequency, TF over GST control) | 1.15 fold enrichment (6-mer frequency, TF over GST control) | 1.11 fold enrichment (6-mer frequency, TF over GST control) | 1.12 fold enrichment (6-mer frequency, TF over GST control) | 1.19 fold enrichment (6-mer frequency, TF over GST control) | 1.1 fold enrichment (6-mer frequency, TF over GST control) | 1.23 fold enrichment (6-mer frequency, TF over GST control)
